DAX1 inh-1: DAX1 (NR0B1) inhibitors on StAR promoter, primary screen, cell-based, luminescence, SF-1 (NR5A1), full-length DAX-1; actives 1.1% (n = 370,000); inhibition, % at 6.8 µM; HEK293T StAR-luciferase reporter, SF-1/DAX-1 repression relief; AID 652010, 2013;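 active = inhibition above the mean over all tested compounds plus 3 SD, cut at about 3.6% in these data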;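 note: higher inhibition means more luminescence from relief of DAX-1 repression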
ssDAF12 agonist: S. stercoralis DAF-12 nuclear receptor activators, primary screen, cell-based, luminescence, HEK293, GRIP1 co-expression, lit1-tk-luc | HEK293 ssDAF-12/GRIP1 lit1-tk-luc reporter; % of 3 µM dafachronic acid response | activation, % at 6.8 µM | actives 1% (n = 370,000) | AID 652126, 2013;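 active = activation above the mean over all tested compounds plus 3 SD, cut at about 0.9% in these data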
DAX1 inh-2: DAX1 (NR0B1) inhibitors, primary screen, cell-based, HEK293, Gal4-DAX1, luciferase luminescence; Nuclear receptor subfamily 0 group B member 1 (Homo sapiens), P51843; actives 0.99% (n = 340,000); AID 504766, 2011; inhibition, % at 6.75 µM; HEK293 Gal4-DAX1 luciferase reporter;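 active = inhibition above the mean over all tested compounds plus 3 SD, cut at about 4.2% in these data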;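 note: inhibition shows as a rise in luminescence from relieved DAX1 repression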
hgDAF-12 ag: H. glycines DAF-12 receptor agonists, primary screen, cell-based, luminescence, HEK293, GAL4 fusion, UAS-luciferase. Nuclear hormone receptor DAF-12 (Heterodera glycines), GAL4 fusion. activation, % at 6.8 µM. AID 687014, 2013. actives 1.8% (n = 370,000). HEK293 GAL4-hgDAF12 UAS-luciferase reporter, agonist luminescence; normalized to butyrate control;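 active = activation above a cutoff set at the mean of all screened compounds plus 3 SD, cut at about 10% in these data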
hcDAF-12 act: H. contortus DAF-12 nuclear receptor activators, primary screen, cell-based, luminescence, HEK293, lit1-tk-luc reporter; HEK293 hcDAF-12 lit1-tk-luc reporter; 0% DMSO, 100% Δ7-dafachronic acid; activation, % at 6.8 µM; actives 1.4% (n = 370,000);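 active = activation above the mean of all tested compounds plus 3 SD, cut at about 5.5% in these data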
NR1D1 modulator: modulators of Rev-erb alpha DNA binding, primary screen, biochemical, FITC-DNA, fluorescence polarization, uHTS. Nuclear receptor subfamily 1 group D member 1 (Homo sapiens), P20393. Rev-erbα–FITC-DNA binding, 90 min. activity, % at 10 µM. actives 0.79% (n = 370,000). AID 1259318, 2017;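 active = activity above about 14%, limit read from the data; passing the limit was not always enough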
LXR ag: LXR agonists, Gal4 luciferase reporter, confirmation, counter-screen for hcDAF-12 agonist project, cell-based, luminescence, HEK293, H. contortus campaign; shares compounds with hcDAF-12 act; HEK293 Gal4-LXR tk-luc reporter, 24 h; normalized: DMSO 0%, positive control 100%; activation, % at 6.8 µM; 3,400 tested, under 10 active; AID 743027, 2013;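 active = mean percent activation of the reporter above a cutoff set as the average over tested compounds plus their standard deviation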
Target sequence (P55055 whole entry, looked up, the tested form may be a part): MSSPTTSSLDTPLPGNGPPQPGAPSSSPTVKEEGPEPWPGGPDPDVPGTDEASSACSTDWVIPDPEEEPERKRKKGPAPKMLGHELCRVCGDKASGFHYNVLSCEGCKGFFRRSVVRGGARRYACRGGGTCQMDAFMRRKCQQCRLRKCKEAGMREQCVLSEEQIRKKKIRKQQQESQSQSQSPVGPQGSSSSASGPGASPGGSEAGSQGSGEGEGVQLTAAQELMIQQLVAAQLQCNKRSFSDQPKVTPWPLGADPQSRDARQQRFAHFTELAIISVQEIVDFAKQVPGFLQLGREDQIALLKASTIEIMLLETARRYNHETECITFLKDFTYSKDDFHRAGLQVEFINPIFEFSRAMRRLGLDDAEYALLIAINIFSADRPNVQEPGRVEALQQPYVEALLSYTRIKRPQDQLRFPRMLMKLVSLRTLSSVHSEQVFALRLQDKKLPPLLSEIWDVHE
hcDAF12 ag: H. contortus DAF-12 receptor agonists, confirmation, cell-based, luminescence, HEK293, lit1-tk-luc, triplicate; shares compounds with hcDAF-12 act; HEK293 hcDAF-12 lit1-tk-luc reporter; % of Δ7-dafachronic acid response; activation, % at 6.8 µM; actives 61% (n = 3,400); AID 743032, 2013;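 active = mean activation across triplicate tests above the threshold derived from the earlier primary screen, cut at about 5.5% in these data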
Numbers stand for hits; – = inactive; · = no result given. Rows were chosen to be rich in hits. Some 4.8% of all compounds tested hit in one or more screens of this group.

SMILES	DAX1 inh-1	ssDAF12 agonist	DAX1 inh-2	hgDAF-12 ag	hcDAF-12 act	NR1D1 modulator	LXR ag	hcDAF12 ag
O=C(NC1CCCCN(Cc2cccc(Cl)c2)C1=O)c1ccc(-c2ccccc2)cc1 (stereo not given)	–	–	·	–	–	–	·	·
CSc1nnc(-c2cc3c(s2)-c2ccccc2CC3)o1	–	2.6	–	10.7	9.8	–	–	10.7
Cc1cc(O)cc(=O)n1-c1ccc(Cl)c(C(F)(F)F)c1	–	–	·	–	–	–	·	·
CCCCNC(=S)N(CCO)Cc1cc2cc3c(cc2[nH]c1=O)OCCO3	–	–	–	–	7.2	–	–	–
COC(=O)C1CN(C2CC2)CCS(=O)(=O)N1Cc1cn(Cc2ccc(F)cc2)nn1 (stereo not given)	–	–	·	–	–	–	·	·
N#CC1=C(N)Oc2c(ccc3ccccc23)C1c1ccsc1 (stereo not given)	–	0.9	–	11.8	7.1	–	–	–
CC(C)(C)OC(=O)N1CCC(N[C@@H](Cc2ccccc2)C(=O)NCC(c2ccccc2)c2ccccc2)(C(=O)NC2CCCCC2)CC1	·	–	·	–	–	–	·	·
Nc1nc2ncccn2c1-c1ccc(C(F)(F)F)cc1	–	–	·	–	6.9	–	–	–
CCCC(=O)N1N=C(c2ccccc2)CC1c1cn(C)c2ccccc12 (stereo not given)	–	–	–	–	8.1	–	–	–
O=C(NCCc1ccc([N+](=O)[O-])cc1)c1ccccc1	–	–	–	–	–	–	·	·
COc1ccc(-c2cn3ccccc3n2)cc1OC	–	3.1	–	10.8	12.6	–	–	12.9
Nc1c2c(nc3cccc(Cl)c13)N(c1ccccc1)CC2	–	1.1	–	–	7.2	–	–	7.4
Cc1ccc(Cn2ccc(NC(=O)c3noc4c3CCCCC4)n2)cc1	–	–	–	–	–	–	·	·
O=C(CSc1nc2ccccc2s1)Nc1cc(S(=O)(=O)N2CCOCC2)ccc1O	–	–	–	–	9.7	–	–	–
O=C(N/N=C/c1ccc(N2CCOCC2)cc1)c1ccc(NS(=O)(=O)c2cccs2)cc1	–	–	–	–	–	–	·	·
Clc1nc(-c2ccccn2)nc2scc(-c3ccccc3)c12	–	–	–	14.4	11.6	–	–	6.6
CN(C)c1cc2c3ccccc3n(C)c2cc1N	–	–	–	–	7.6	–	–	–
COC(=O)C[C@@H]1CC[C@H]2[C@H](COc3ccc(NC(=O)Nc4cccc(C#N)c4)cc3C(=O)N2C)O1	–	–	·	–	–	–	·	·
CCn1c(=O)n2n(c1=O)[C@]1(C=C(C)C2)CN(Cc2ccc(OC)cc2OC)C(NC(=O)c2ccccc2)=N1	·	–	·	–	–	–	·	·
COc1ccc(Cc2c(-c3ccc(C)cc3)nc3cc(C)c(Br)c(C)n23)c(C)c1	–	2.1	·	10.8	11.1	–	–	6.1
C/C(=N/N=C(/C)c1cccs1)c1cccs1	–	1.1	6.1	15.7	8.3	–	–	11.0
